# Compound activity as filed in PubChem.
# HT1080NT lethal – kills 2HG-producing HT-1080-NT fibrosarcoma cells; HT-1080-NT fibrosarcoma viability, CellTiter-Glo ATP luminescence, 48 h; Potency, µM (doses to about 46.1 µM), for the others: at the highest dose activity, negative = less viability, usual class: cytotoxic; 360,000 compounds, 1.6% hits; AID 686970;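 also: NT is the 2HG producing partner of a matched IDH1 knockdown line; potency is read from the fitted curve at half-maximal effect; 0% = DMSO-treated cells and -100% = media-only wells without cells; nearly all actives have a fitted effect of over 55% in size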
#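 Viability of the 2HG-overproducing fibrosarcoma line after 48 hours of compound exposure at 37 degrees C was determined by luminescence with CellTiter-Glo, and concentration-effect curves were then fitted and categorized.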
# ELG1 repair inh – ELG1-dependent DNA repair inhibition. HEK293T ELG1-luciferase reporter, luminescence, 16 h; DNA damage induced by 5-fluorouridine. Potency, µM (top dose mostly 46.1 µM), for the others: at the top dose activity change, negative = inhibition, most hits filed as inhibitors. 330,000 compounds, 2.3% hits. AID 504467; also: potency is read from the fitted curve at half-maximal effect; nearly all actives have a fitted effect of over 55% in size
#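 Quantitative HTS, concentration-response format. 2,000 cells/well co-treated with 5-fluorouridine and compound, 16 hr in 5% CO2 at 37 °C; ONE-Glo luminescence read after 30 min.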
# DT40 TDP1 CPT – growth inhibition of DT40 Tdp1-/-;hTDP1 cells with camptothecin (screen for TDP1 inhibitors); chicken DT40 Tdp1-/-;hTDP1 cells + 20 nM CPT, ATP luminescence, 48 h; Potency, µM (doses to about 46.2 µM), for inactives: at the top dose activity change, negative = growth inhibition, hits mostly inhibitors; 420,000 compounds, 12% hits; also: potency is read from the fitted curve at half-maximal effect; nearly all actives have a fitted effect of over 55% in size
#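 Cell growth measured by CellTiter-Glo luminescence after a minimum 48 h, 37 C compound exposure with 20 nM CPT in Tdp1-knockout DT40 cells stably expressing hTDP1, seeded 400/well; qHTS titration format.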
# IL-1B inflam inh – inflammasome signaling inhibition, IL-1 beta readout; activity change, % at 57.5 µM; 360,000 compounds, 4.7% hits; THP-1 LPS/ATP IL-1B secretion, AlphaLISA, 16 h; stronger effect = lower value; in the data active = activity change below about -50%; inconclusive = mostly about -30% to -49%
#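 Secreted IL-1B measured by AlphaLISA bead assay after 16 h compound exposure of THP-1 cells; compounds (final up to 57.5 uM) added 1 h before LPS (250 ng/mL) and ATP (1.25 mM) stimulation; lower signal means less secretion.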
# HT1080 IDH1KD tx – toxicity to HT-1080 IDH1 knockdown cells (counter line). Potency, µM (titrated, usually from 46.1 µM), for inactives: top-dose activity, negative = toxicity, most hits filed as cytotoxic. AID 686971. 360,000 compounds, 2% hits. HT-1080 IDH1 knockdown viability, ATP luminescence, 48 h;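 also: potency is read from the fitted curve at half-maximal effect; 0% = DMSO wells and -100% = cell-free medium wells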
#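 Cytotoxicity counter-line: IDH1KD HT-1080, 48 h, CellTiter-Glo. Curves classed by r2, magnitude and activity.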
# TDP1 cell noCPT – qHTS for Inhibitors of human tyrosyl-DNA phosphodiesterase 1 (TDP1): qHTS in cells in absence of CPT; DT40 Tdp1-/- hTDP1 cells, no CPT, ATP luminescence, 48 h; Potency, µM (top dose mostly 46.2 µM), for inactives: at the top dose activity change, negative = growth inhibition, most hits filed as inhibitors; 420,000 compounds, 15% hits; also: potency is read from the fitted curve at half-maximal effect; nearly all actives have a fitted effect of over 55% in size
#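 Camptothecin absent (DMSO only). Human TDP1-complemented DT40 knockout cells, 400 cells/well, 37 °C for minimum 48 hr; ATP measured via CellTiter-Glo, 30 min dark incubation, luminescence.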
# The depositor's hits bear a star; ? = inconclusive; / = not tested or not shown; [ ] = remark or other dose. Most compounds without a hit are left out; they make up all but 19% or so of the library. Unless noted, calls follow the shape of the dose curve; as a rule, active = well fitted curve in the direction sought with a large enough effect; inconclusive = small, poorly fitted or top-dose-only effect, or another doubt; inactive = no such curve, though single readings can be large; an effect the other way counts as inactive or inconclusive. Unless noted, % is scaled to controls: 0 for no effect and ±100 for the full control effect.
SMILES,HT1080NT lethal,ELG1 repair inh,DT40 TDP1 CPT,IL-1B inflam inh,HT1080 IDH1KD tx,TDP1 cell noCPT
C#CCNC(=O)c1ccc2sc([C@@H]3O[C@H](CO)[C@H](O)[C@H](O)[C@H]3O)nc2c1,23.7%,/,-8.8%,2.4,25.9%,13.4%
Cn1c(CCNC(=O)C2CC23CCN(C(=O)C2=CCCC2)CC3)nc2ccccc21 (stereo not given),/,/,9.1%[9.04 µM],/,/,-22.2%
O=C(NC(Cc1c[nH]c2ccccc12)C(=O)O)OCC1c2ccccc2-c2ccccc21 (stereo not given),1.0%,/,7.8%,52.5,3.9%,7.4%
COc1ccc(C(=O)/C=C/c2cn(CC(O)CN3CCOCC3)c3ccccc23)cc1 (stereo not given),?,?,?,-93.5*,?,?
CC(C)(C)c1ccc(C(=O)C2CCCN(C(=O)C3CCOCC3)C2)cc1 (stereo not given),-1.1%,-1.4%,?,26.4,18.2%,16.4µM*
CCCN(C)C1CN(Cc2cn(Cc3cccc(Cl)c3)nn2)S(=O)(=O)C1 (stereo not given),17.3%,/,4.4%,0.5,9.9%,-23.9%
CCCCNC(=O)C1(NC(=O)Nc2ccc(C)cc2)CCCCC1,3.9%,24.0%,7.31µM*,-2.3,?,?
O=C(c1cccc(F)c1)N1CCC2(CCCN(c3ccncc3)C2)CC1,/,/,-5.4%,/,/,?
CCCCNC(=O)CC1Nc2cc(C)c(C)cc2NC1=O (stereo not given),/,/,4.61µM*,/,/,5.17µM*
COc1ccc(/C(=C/Nc2cccc(Br)c2)C(C)=O)cc1OC,-0.6%,?,-2.6%,-84.5*,0.7%,?
Cc1ccc(-c2c(C#N)c(N)nc3c2CCCCC3)o1,1.9%,-7.0%,?,15.6,1.8%,-14.9%
COc1ccc2c(c1)[C@H]1[C@H](CO2)[C@H](c2ccccc2)[C@]2(C)C(=O)Nc3cc(F)ccc3C(=O)N12,?,-16.2%,?,?,?,18.4µM*
N=c1n(CCN2CCCCC2)c2ccccc2n1CC(O)COc1ccc(Cl)cc1Cl (stereo not given),/,/,3.66µM*,/,/,4.61µM*
O=C(CCC(=O)NNc1nc2ccccc2c2nc(-c3ccccc3)nn12)NCCCN1CCOCC1,-3.9%,-11.4%,-6.0%,-14.1,-0.4%,-19.1%
COc1ccc(-c2cn[nH]c2-c2ccc(OCc3ccc([N+](=O)[O-])cc3)cc2O)cc1OC,-22.0%,?,?,?,-23.6%,20.6µM*
OCc1nc2ccccc2n1CCc1ccccc1,-8.0%,5.7%,-0.8%,10.1,1.0%,2.6%
Cc1onc(-c2ccccc2Cl)c1C(=O)NCc1nc(-c2ccccc2)no1,-6.0%,?,9.2µM*,-11.6,-8.2%,9.2µM*
COCCCNC(=O)Cc1c(C)c2cc3c(cc2oc1=O)OC(C)(C)CC3,-21.0%,-9.5%,25.9µM*,17.0,-15.9%,25.9µM*
Cc1cccc(C)c1NC(=O)CSc1nc(C)c(CC(=O)c2ccc(Br)cc2)c(C)c1C#N,33.6%,-6.5%,20.6µM*,23.5,14.2%,?
Cc1nc2ccccc2c(=O)n1/N=C/c1c(O)ccc2ccccc12,?,?,?,56.8,?,18.4µM*
CCOc1cc(/C=N/NC(=O)c2ccccc2-n2cccc2)ccc1O,?,?,?,29.6,?,?
O=C1c2ccccc2C(=O)N1OS(=O)(=O)c1ccc(F)cc1,-3.9%,-0.6%,2.59µM*,-4.8,-5.6%,2.06µM*
O=C(C(c1ccccc1)c1ccccc1)N1CCC(c2nc(-c3ccccc3Cl)no2)CC1,?,/,23.1µM*,-12.9,-4.1%[9.24 µM],?
O=S(=O)(c1ccccc1)[C@@]1(c2ccccc2)C[C@@H]2ON=C(c3cccc(-c4ccccc4)c3)[C@@H]2C1,13.0%,-5.3%,?,-1.5,6.2%,13µM*
CN(C)S(=O)(=O)c1ccc(Cl)c(NC(=O)CN2CCc3ccccc3C2)c1,-15.3%,?,18.4µM*,-15.7,-5.5%,20.6µM*
SMILES,HT1080NT lethal,ELG1 repair inh,DT40 TDP1 CPT,IL-1B inflam inh,HT1080 IDH1KD tx,TDP1 cell noCPT
CCCNC(=O)c1cc(C2CCCN(C(=O)C3CC3)C2)on1 (stereo not given),9.5%,/,-11.3%,-5.8,?,-3.2%
Brc1ccccc1/C=N/Nc1ccc2ccccc2n1,?,?,?,-8.7,-17.2%,16.4µM*
Cc1cc2c(cc1C)-c1nnnn1C(N1CCCCC1)C(=O)N2 (stereo not given),1.0%,/,14.6µM*,28.6,0.6%,9.2µM*
CCCCCCCCC(=O)N/N=C/c1cccc(Br)c1,2.3%,12.4%,1.3%,-59.9*,14.7%,1.6%
O=C1CN(C(=O)CSc2ccccn2)c2ccccc2N1,8.9%,?,5.2%,45.3,0.7%,-4.7%
Cc1cc(NC(=O)CN(C)CC(=O)Nc2ccc(Cl)c(C(F)(F)F)c2)no1,-28.4%,?,14.6µM*,-11.7,-7.5%,16.4µM*
COc1ccccc1N1CCN(C(=O)CSc2nc(N)cc(=O)[nH]2)CC1,2.2%[9.24 µM],15.7%,?,0.0,-11.4%,-8.4%
COc1ncc2nc(-c3cc(F)cc(F)c3)c(=O)n(C)c2n1,/,/,4.4%,/,/,5.4%
COc1cc2c(cc1OC)C(O)=CC(=O)C2=O,?,/,-13.8%,-7.8,-21.9%,-26.3%
CCOC(=O)C1CCN(C(=O)COc2ccc(Br)cc2Br)CC1,-27.5%,-17.2%,-18.5%,-66.4*,-3.4%,-5.5%
O=C(CN1CCN(CC(=O)Nc2cccc(F)c2)CC1)NCC1(N2CCOCC2)CCCCC1,-1.4%,10.7%,-28.4%,?,-2.0%,1.6%
CSCCC(C(=O)NC1CCCC1)n1c(C2CCCC2)nc2ccccc21 (stereo not given),13.1%,/,?,-87.8*,18.9%,?
CC1CCCCN1C(=O)CSc1nnc(-c2ccco2)o1 (stereo not given),15.7%,?,-6.8%,-12.6,-4.4%,-16.8%
Cc1ccc(-c2csc3nc[nH]c(=S)c23)cc1C,?,-28.3%,7.31µM*,-16.0,20.6µM*,20.6µM*
CN1CCN(c2ncc3nc(-c4cccs4)c(=O)n(CCc4ccccc4)c3n2)CC1,/,/,-12.8%,/,/,-29.2%
